Measurements reported in PubChem BioAssay (EPA / NIEHS).
Where “and” joins values, the source holds several entries; their conditions need not be identical. Equal values may be shown once. Records with an inconclusive call do not appear. Calls of active or inactive are those of the source. Rule for the calls, unless noted: active = hit-call score of the fitted dose curve at least 0.9, where 1 is the maximum; inconclusive = response in the unintended direction; inactive = score below 0.9.

Columns and labels:
[1] = TOX21_p53_BLA_p2_viability: Viability Assessment in the Tox21 HCT-116 p53 Agonism Beta-lactamase Assay, Phase 2 (AID 2283591);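 note: actives lower the ATP signal meaning cytotoxicity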
Outline: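 Cytotoxicity readout: CellTiter-Glo ATP luminescence, 30 min at room temperature, after the beta-lactamase read. Cells were HCT116 exposed 16 h at 37C to compounds pin-transferred at 217-fold dilution from DMSO stocks.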

[2] = target: Cellular tumor antigen p53 (Homo sapiens) (UniProt P04637); assay: TOX21_p53_BLA_p2_ratio: Tox21 HCT-116 p53 Agonism Beta-lactamase Assay, Ratio, Phase 2 (AID 2283592)
Outline: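 Ratio endpoint: beta-lactamase cleavage of CCF4-AM, blue (460 nm) over green (530 nm). HCT116 reporter line; 16 h treatment, 37C; substrate 2 h RT.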

[3] = TOX21_p53_BLA_p3_viability: Viability Assessment in the Tox21 HCT-116 p53 Agonism Beta-lactamase Assay, Phase 3 (AID 2283593);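 note: cells exposed to compound for 16 h before reading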
Outline: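 Cellular ATP was quantified by CellTiter-Glo luminescence, read after 30 min at room temperature. Beforehand, HCT116 cells (4000/well) received compound 5 h post-seeding, 217-fold diluted from DMSO, then incubated 16 h at 37C.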

[4] = target: Cellular tumor antigen p53 (Homo sapiens) (UniProt P04637); assay: TOX21_p53_BLA_p3_ratio: Tox21 HCT-116 p53 Agonism Beta-lactamase Assay, Ratio, Phase 3 (AID 2283596)
Outline: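 Cells were seeded at 4000/well, rested 5 h at 37C, then dosed with DMSO compound solutions (217-fold dilution) for 16 h. CCF4-AM substrate was loaded for 2 h at room temperature, and the 460/530 nm emission ratio was fitted for gain of signal versus DMSO.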

[5] = TOX21_p53_BLA_p4_viability: Viability Assessment in the Tox21 HCT-116 p53 Agonism Beta-lactamase Assay, Phase 4 (AID 2283597);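 note: hits lower the luminescence signal meaning cytotoxicity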
Outline: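 Cytotoxicity was inferred from loss of CellTiter-Glo luminescence. HCT116 cells had been dosed with compounds after 5 h plating, incubated 16 h at 37C and 5% CO2, and exposed to the CCF4-AM substrate for 2 h.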

[6] = target: Cellular tumor antigen p53 (Homo sapiens) (UniProt P04637); assay: TOX21_p53_BLA_p5_ratio: Tox21 HCT-116 p53 Agonism Beta-lactamase Assay, Ratio, Phase 5 (AID 2283599)
Outline: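 Beta-lactamase reporter ratio (blue 460 nm over green 530 nm, 405 nm excitation) after 2 h CCF4-AM loading, in HCT-116 cells exposed 16 h at 37 C to compounds pinned at 217-fold dilution. Increases relative to DMSO baseline scored.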

[7] = target: Cellular tumor antigen p53 (Homo sapiens) (UniProt P04637); assay: TOX21_p53_BLA_p4_ratio: Tox21 HCT-116 p53 Agonism Beta-lactamase Assay, Ratio, Phase 4 (AID 2283601)
Outline: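 Signal is the blue/green (460nm/530nm) ratio of cleaved versus uncleaved CCF4-AM substrate, read after 2 h substrate loading. Cells were HCT116 carrying the p53-responsive beta-lactamase reporter, dosed 16 h at 37C, 5% CO2; CellTiter-Glo measured in parallel.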

[8] = TOX21_p53_BLA_p5_viability: Viability Assessment in the Tox21 HCT-116 p53 Agonism Beta-lactamase Assay, Phase 5 (AID 2283600)
Outline: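 Luciferase-coupled ATP quantitation of cells treated for 16 h (37C, 5% CO2) with test chemicals delivered in DMSO via a 217-fold dilution; 4000 cells/well; reagent incubated 30 min at room temperature before luminescence reading.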

[9] = CCTE_Harrill_HTTr_Apoptosis_MCF7: CCTE's 6-hour Apoptosis Assessment for the High-Throughput Transcriptomics (HTTr) Platform, in MCF-7 cells cultured in DMEM + 10% fetal bovine serum, Harrill Lab (AID 2284011; active = hit-call score of the fitted dose curve at least 0.9, where 1 is the maximum; inactive = score below 0.9)
Outline: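 MCF-7 cells in DMEM + 10% fetal bovine serum were exposed to chemicals for 6 hours over an eight-point dilution series. Caspase-3/7 activation was imaged by high content imaging with CellEvent Caspase 3/7 Green; bidirectional fitting used DMSO as baseline.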

PGR (gene 5241) [10] = target: PGR (gene 5241) (UniProt P06401); assay: TOX21_PR_BLA_Followup_Agonist_ratio: Tox21 HEK293 Progesterone Receptor (PR) Agonism Beta-lactamase Follow-Up Assay, Ratio (AID 2283933)
Outline: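 Beta-lactamase reporter readout: ratio of cleaved (ch2) to uncleaved (ch1) substrate after 2 h room-temperature loading, following 16 h compound exposure at 37C. Cells were PR-UAS-bla HEK293T in 2% charcoal-stripped FBS medium. Viability was multiplexed by CellTiter-Glo.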

PGR (gene 5241) [11] = target: PGR (gene 5241) (UniProt P06401); assay: TOX21_PR_BLA_Followup_Antagonist_ratio: Tox21 HEK293 Progesterone Receptor (PR) Antagonism Beta-lactamase Follow-Up Assay, Ratio (AID 2283934);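 note: PR-UAS-bla HEK293T cells stimulated with 1 nM R5020 agonist for 16 hr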
Outline: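 Readout is the blue/green (ch2/ch1) substrate cleavage ratio after 2 hours at room temperature, following 16 hr co-treatment of PR-bla HEK293T cells with compound and 1nM promegestone. Multiplexed CellTiter-Glo viability flags cytotoxicity; DMSO baseline.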

[12] = TOX21_PR_BLA_Followup_Agonist_viability: Viability Assessment in the Tox21 HEK293 Progesterone Receptor (PR) Agonism Beta-lactamase Follow-Up Assay (AID 2283935);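 note: signal loss means lower viability so actives are cytotoxic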
Outline: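 Run multiplexed with the beta-lactamase FRET read, this endpoint measures ATP by CellTiter-Glo luminescence (30 min, room temperature). PR-UAS-bla HEK293T cells received compound 6 hr after plating and were then incubated 16 hr at 37C in 2% stripped serum.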

[13] = TOX21_PR_BLA_Followup_Antagonist_viability: Viability Assessment in the Tox21 HEK293 Progesterone Receptor (PR) Antagonism Beta-lactamase Follow-Up Assay (AID 2283936);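 note: cells exposed to compound with R5020 agonist for 16 h; hits lower the luminescence signal meaning cytotoxicity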
Outline: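 PR-UAS-bla HEK293T cells in medium with 2% charcoal-stripped FBS were treated with compounds plus R5020 for 16 hr at 37C. After the beta-lactamase read, CellTiter-Glo was added to the same wells and luminescence read after 30 min at room temperature.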

PGR (gene 5241) [14] = target: PGR (gene 5241) (UniProt P06401); assay: TOX21_PR_LUC_Followup_Agonist: Tox21 HEK293 Progesterone Receptor (PR) Agonism Luciferase Follow-Up Assay (AID 2283937; active = hit-call score of the fitted dose curve at least 0.9, where 1 is the maximum; inactive = score below 0.9)
Outline: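 Agonism scored as luciferase induction over DMSO, read by ONE-Glo after 30 min at RT. Compounds were incubated 16 h at 37C on HEK293-PR-A-luc cells (3,000/well, pre-plated 5 h) previously grown 5 days in charcoal-stripped serum.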

PGR (gene 5241) [15] = target: PGR (gene 5241) (UniProt P06401); assay: TOX21_PR_LUC_Followup_Antagonist: Tox21 HEK293 Progesterone Receptor (PR) Antagonism Luciferase Follow-Up Assay (AID 2283938);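 note: curve fitted upward as signal gain over DMSO baseline despite antagonist label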
Outline: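 HEK293-PR-A-luc cells were precultured 5 days in medium with 10% charcoal-stripped FBS, seeded 3,000/well, then exposed to compounds in DMSO for 16 h at 37C. Luciferase was read by ONE-Glo luminescence after 30 min at room temperature.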

[16] = TOX21_PR_LUC_Followup_Agonist_viability: Viability Assessment in the Tox21 HEK293 Progesterone Receptor (PR) Agonism Luciferase Follow-Up Assay (AID 2283941);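 note: loss of signal means cytotoxicity so actives lower viability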
Outline: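 Cytotoxicity counter-readout in the PR-A luciferase reporter line HEK293, with 16 h compound exposure at 37C after cells were cultured in charcoal-stripped serum. Cellular ATP quantified by CellTiter-Glo luminescence.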

Measured: AC50

Chain of PGR (gene 5241) (P06401 whole entry, looked up): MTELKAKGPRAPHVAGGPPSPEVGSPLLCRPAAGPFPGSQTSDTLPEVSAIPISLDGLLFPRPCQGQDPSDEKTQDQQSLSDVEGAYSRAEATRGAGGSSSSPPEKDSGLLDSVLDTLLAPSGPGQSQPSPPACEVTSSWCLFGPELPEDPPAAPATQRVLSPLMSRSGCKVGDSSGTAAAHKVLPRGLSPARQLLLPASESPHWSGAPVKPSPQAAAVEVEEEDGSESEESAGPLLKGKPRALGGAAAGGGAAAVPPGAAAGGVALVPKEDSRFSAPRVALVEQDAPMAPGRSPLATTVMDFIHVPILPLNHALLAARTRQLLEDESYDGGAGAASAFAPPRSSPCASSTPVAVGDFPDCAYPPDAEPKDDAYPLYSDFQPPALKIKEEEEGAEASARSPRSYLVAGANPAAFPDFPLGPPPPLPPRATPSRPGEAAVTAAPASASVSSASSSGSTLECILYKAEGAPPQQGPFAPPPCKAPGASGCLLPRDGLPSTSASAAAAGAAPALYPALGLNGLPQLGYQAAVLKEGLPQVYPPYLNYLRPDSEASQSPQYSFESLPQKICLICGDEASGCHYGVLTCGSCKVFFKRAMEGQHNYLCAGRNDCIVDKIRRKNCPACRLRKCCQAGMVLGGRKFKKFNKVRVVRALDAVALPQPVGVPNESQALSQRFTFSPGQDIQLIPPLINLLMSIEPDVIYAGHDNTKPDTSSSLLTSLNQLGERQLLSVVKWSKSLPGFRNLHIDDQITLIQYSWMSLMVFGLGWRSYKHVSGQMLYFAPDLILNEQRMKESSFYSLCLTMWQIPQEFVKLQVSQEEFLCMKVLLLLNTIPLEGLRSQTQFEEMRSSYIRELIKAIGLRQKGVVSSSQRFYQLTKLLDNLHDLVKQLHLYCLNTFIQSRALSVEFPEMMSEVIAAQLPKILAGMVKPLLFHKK
Chain of Cellular tumor antigen p53 (Homo sapiens) (P04637 whole entry, looked up): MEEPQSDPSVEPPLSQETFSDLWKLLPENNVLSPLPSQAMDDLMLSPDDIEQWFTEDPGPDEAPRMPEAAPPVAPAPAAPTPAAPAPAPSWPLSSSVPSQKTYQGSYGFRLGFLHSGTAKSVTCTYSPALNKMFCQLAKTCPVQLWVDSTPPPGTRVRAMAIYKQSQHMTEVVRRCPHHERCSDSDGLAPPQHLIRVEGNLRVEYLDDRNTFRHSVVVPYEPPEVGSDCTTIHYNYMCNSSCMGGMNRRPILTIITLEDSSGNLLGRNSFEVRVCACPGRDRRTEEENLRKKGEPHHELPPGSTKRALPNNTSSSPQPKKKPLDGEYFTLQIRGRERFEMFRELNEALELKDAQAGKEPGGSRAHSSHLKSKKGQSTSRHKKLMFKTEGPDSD

Oc1cc(Cl)cc(Cl)c1
active: [2] 79 µM | [6] 85.2 µM
inactive: [1] | [3] | [4] | [5] | [7]

Oc1ccc(C2(c3ccc(O)cc3)CCCCC2)cc1
inactive: [9]
active: [1] 72.1 µM | [2] 83.2 µM | [3] 44.1 µM | [4] 83.7 µM | [5] 46.3 µM | [6] 82.3 µM | [8] 74 µM | [7] 82.9 µM

BrCCc1ccccc1
inactive: [1] | [2] | [3] | [4] | [5] | [8]

CCOC(=O)C1(c2ccccc2)CCN(CCC(C#N)(c2ccccc2)c2ccccc2)CC1
active: [2] 16.3 µM and 6.96 µM | [4] 41.6 µM and 7.95 µM | [6] 56.4 µM and 23.9 µM | [7] 43.7 µM and 8.27 µM | PGR (gene 5241) [11] 13.7 µM
not listed: [9]
inactive: all other assays above
